# Out of some 44,000 sequences screened, about 2,900 (6.6%) were called active. Rule as the data show it: active = GI50 up to about 1.1 µM and inactive = higher. Only a sample is shown. Potency and affinity values are given separately.
# Tested on: MDA-MB-231
row,Substance,GI50
1,"[Bis(aminomethyl)tetramethylenesilane]tetrachloropaltinum(IV), CHEMBL2146189",21 µM
2,"[Bis(aminomethyl)pentamethylenesilane]tetrachloropaltinum(IV), CHEMBL2146204",19.6 µM
3,"CISPLATIN, CHEMBL11359",22.4 µM
4,"[Bis(aminomethyl)tetramethylenesilane]dichloropaltinum(II), CHEMBL2146205",48.6 µM
5,"[Bis(aminomethyl)pentamethylenesilane]dichloropaltinum(II), CHEMBL2146202",2.01 µM
6,"[Bis(aminomethyl)dimethylsilane]tetrachloroplatinum(IV), CHEMBL2146190",60.1 µM

# Source: ChEMBL document CHEMBL1201862, “PubChem BioAssay data set” (2004)
